Bioassay records as filed in PubChem BioAssay.
Rango dissoc inh: inhibition of RanGTP-driven Rango-importin beta dissociation. Biochemical FRET Rango-importin beta, RanGTP-induced dissociation. Potency, µM (top dose mostly 46.1 µM), inactives show top-dose activity change, negative = inhibition. 340,000 tested, 0.071% active. AID 540253; also: potency is read from the fitted curve at half-maximal effect; % of control where 0% means no effect; nearly all actives have a fitted effect of over 45% in size
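FRET read at 45 min, room temperature: inhibitors block the CFP/YFP signal rise when RanGTP (0.6 uM Ran, 2 mM GTP, 0.2 uM RCC1) frees Rango (0.1 uM) from importin beta (0.25 uM). Pre-read after 5 min compound exposure flags interference.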
Akt phos inh: Akt phosphorylation inhibition; 360,000 tested, 0.32% active; activity change, % for hits at 50 µM; Neuro2A IGF-stimulated pAkt S473 HTRF, 20 min; active compounds read low; AID 651550; in the data active = activity change below about -80%; inconclusive = mostly about -51% to -80%; also: % is scaled to controls: 0 for no effect and ±100 for the full control effect
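Neuro2A cells in DMEM with 0.5% FBS, overnight at 37 deg C, given compound at single 50 µM final, then IGF (6 nM final) for 20 min at 37 deg C. Lysed; phospho-Akt Ser473 by HTRF after 24 h, 665/615 ratio.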
TSHR antag: antagonists of human thyroid stimulating hormone receptor. P16473. TSHR-expressing cells, TSH-stimulated cAMP HTRF, 2 h; active compounds read low. activity change, negative = inhibition, % at 11.5 µM. 330,000 tested, 0.2% active;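 active = activity change below a set negative limit, meaning inhibition stronger than a set level, cut at about -70% in these data; inconclusive = activity change between two set negative limits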; also: % is scaled to controls: 0 for no effect and ±100 for the full control effect
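TSHR-expressing cells were treated with compounds, then stimulated with TSH at EC80 (4nM final) for 2 hours at 37 deg C. Cellular cAMP was measured by HTRF competition between lysate cAMP and cAMP-d2 for a cryptate-labelled anti-cAMP antibody.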
Rango complex inh: inhibitors of Rango-importin beta complex formation | Rango CFP/YFP FRET sensor + importin beta, 45 min | Potency, µM (doses to about 92.2 µM), inactives show at the highest dose inhibition of complex formation | 340,000 tested, 0.031% active | AID 540263;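 also: potency is read from the fitted curve at half-maximal effect; 0% = DMSO wells and 100% = buffer wells lacking importin beta; nearly all actives have a fitted effect of over 15% in size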
Target sequence (Q14974 whole entry, looked up): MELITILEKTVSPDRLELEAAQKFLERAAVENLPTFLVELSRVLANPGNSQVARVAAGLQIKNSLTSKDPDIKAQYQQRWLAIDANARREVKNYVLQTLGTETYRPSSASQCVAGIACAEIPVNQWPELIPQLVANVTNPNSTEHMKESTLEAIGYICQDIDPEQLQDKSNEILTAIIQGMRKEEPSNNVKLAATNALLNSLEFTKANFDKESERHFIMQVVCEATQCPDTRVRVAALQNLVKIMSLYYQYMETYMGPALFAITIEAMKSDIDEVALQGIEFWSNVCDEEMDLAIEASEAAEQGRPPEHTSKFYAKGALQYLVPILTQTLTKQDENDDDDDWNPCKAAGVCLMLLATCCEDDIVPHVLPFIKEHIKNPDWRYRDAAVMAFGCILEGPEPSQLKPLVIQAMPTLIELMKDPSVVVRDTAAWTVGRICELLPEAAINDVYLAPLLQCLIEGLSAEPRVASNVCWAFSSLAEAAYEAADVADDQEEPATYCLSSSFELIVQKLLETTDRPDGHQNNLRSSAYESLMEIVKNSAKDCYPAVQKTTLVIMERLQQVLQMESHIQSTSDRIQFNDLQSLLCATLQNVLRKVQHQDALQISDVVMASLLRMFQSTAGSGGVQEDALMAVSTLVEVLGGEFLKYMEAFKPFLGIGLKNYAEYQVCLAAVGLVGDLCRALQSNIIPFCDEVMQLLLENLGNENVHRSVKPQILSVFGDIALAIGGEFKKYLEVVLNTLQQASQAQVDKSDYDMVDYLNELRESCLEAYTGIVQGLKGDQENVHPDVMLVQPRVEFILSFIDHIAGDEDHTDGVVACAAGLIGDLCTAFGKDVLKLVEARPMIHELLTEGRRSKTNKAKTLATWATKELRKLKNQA
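FRET biosensor Rango (snurportin 1 IBB between N-terminal EYFP and C-terminal Cerulean), 50 nM in PBS/1 mM DTT/0.02% Tween-20/0.1% BSA, preincubated 5 min RT with compound; 0.125 microM importin beta added, 45 min RT, CFP/YFP FRET ratio read.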
p53 reactivator: re-activators of mutant p53 | H1299 p53-A138V BP100-luciferase reporter, luminescence, 24 h | Potency, µM (highest dose often 92.2 µM), for the others: at the top dose activity change, positive = activation, usual class: activators | 320,000 tested, 0.063% active | AID 504706; active = well fitted activation curve with a large enough effect; inconclusive = small, poorly fitted or top-dose-only effect; inactive = no such curve, though single readings can be large or run the other way; also: potency is read from the fitted curve at half-maximal effect; % of control where 0% means no effect; nearly all actives have a fitted effect of over 45% in size
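H1299 (p53-null), stable ts p53-A138V + BP100-Luc; 1000 cells/well, Opti-MEM/10% FBS; cpd 4 pt, 1:5; 24 h, 37 deg C, 5% CO2; detection reagent 10 min RT; luminescence.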
Starred values were filed as active, the others as inactive; i = inactive; ? = inconclusive; nt = no result given; [ ] = dose if it differs, or a comment. Sampled rows, rich in hits. Any-hit rate of the full collection: about 0.62%. Unless noted, calls follow the shape of the full dose curve.

SMILES	Rango dissoc inh	Akt phos inh	TSHR antag	Rango complex inh	p53 reactivator
CCCNC(=O)c1ccc2nc(-c3ccccc3)c(-c3ccccc3)nc2c1	-10.2%	-120.3%*	-3.2	-2.5%	3.5%
CC(c1ccccc1)C1CC(=O)N(c2cc(Cl)ccn2)C1=O (configuration not stated)	-13.2%	i	10.1	-0.8%	4.5%
CN(C(=O)CN1C(=O)/C(=C/c2ccccc2Cl)SC1=S)C1CCS(=O)(=O)C1 (configuration not stated)	19.2%	i	-126.4*	0.5%	16.4%
Cc1c(Nc2cc(Cl)c3nonc3c2[N+](=O)[O-])c(=O)n(-c2ccccc2)n1C	17.6%	i	-85.4*	2.8%	-9.4%
O=S(=O)(NCCC1CC1(Cl)Cl)c1ccccc1 (configuration not stated)	-15.0%	i	2.6	-1.3%	-3.4%
CC(=O)N1c2ccc(S(=O)(=O)NCCC(=O)Nc3ccccc3C)cc2CC1C (configuration not stated)	5.4%	i	-133.4*	?	1.2%
COc1nc2ccccc2nc1OC	4.1%	i	-5.6	-5.6%	2.2%
O=C(Oc1cc2oc(=O)c3c(c2cc1Cl)CCCC3)c1cccs1	8.2µM*[inhibitor]	i	9.9	?	-4.9%
COc1ccc(N/N=C(/Oc2ccc([N+](=O)[O-])cc2)C(C)=O)cc1	6.9%	-113.5%*	11.8	-0.1%	-12.6%
OCCNCCOc1ccccc1-c1ccccc1	6.1%	i	4.5	-1.3%	-3.1%
Cc1ccc(COc2ccc(Br)cc2/C=N/O)cc1	16.5%	i	-19.5	2.9%	?
CCc1ccc(CNC(=O)C2CC(=O)N(C3CCCC3)C2)cc1 (configuration not stated)	-16.8%	i	-5.4	-6.9%	10.3%
COc1ccc(NS(=O)(=O)c2cn(C)cn2)cc1Cl	-6.8%	i	-141.6*	-1.0%	-2.0%
Cc1ccc2[nH]c(=O)c(C(c3nnnn3Cc3ccccc3)N3CCc4ccccc43)cc2c1 (configuration not stated)	?	i	1.9	?	7.7%
CCOC(=O)C1CCN(C(=O)C2CC(=O)N(c3ccc4c(c3)OCCO4)C2)CC1 (configuration not stated)	4.5%	i	14.5	3.3%	54.6%
Cc1ccc(C(=O)N2CCN(c3ccccc3)CC2)cc1S(=O)(=O)N1CCCC1	-4.3%	-107.0%*	6.9	0.5%	0.5%
O=C(Nc1ccc(N2CCN(C(=O)c3ccccc3)CC2)c(Cl)c1)c1ccc(Br)o1	24.9%	-86.0%*	-28.3	-0.1%	-2.8%
Cc1ccc(NC2=C(NC(=O)c3ccccc3)C(=O)c3ccccc3C2=O)cc1Cl	-3.6%	i	-5.3	-4.7%	?
CCOC(=O)c1c(/C=N/Nc2ccccc2)c2sc(C)cc2n1C	nt	nt	33.1	nt	nt
C/C=C/c1ccc(OCCNCc2ccccc2)c(OC)c1	10.4%	i	1.9	0.4%	nt
Cn1ncc(S(=O)(=O)Cc2ccccc2)c(Br)c1=O	nt	nt	-12.1	nt	nt
Fc1cccc(NCCc2c[nH]c3ccccc23)n1	16.5%	i	1.1	-4.3%	?
COc1cccc(/C=N/Nc2nc3ccccc3n3cnnc23)c1O	5.9%	i	-5.4	-0.2%	31.6µM*
CCOc1cc(/C=C/c2ccc3cccc([N+](=O)[O-])c3n2)cc(Cl)c1O	2.4%	i	-72.4*	5.0%	14.3%
CC(=O)/C=C1\C(=O)N(C)c2ccccc21	nt	nt	4.8	nt	nt
SMILES	Rango dissoc inh	Akt phos inh	TSHR antag	Rango complex inh	p53 reactivator
Cc1ccc(OC(=O)COc2ccccc2C)c(-n2nc3ccccc3n2)c1	10.5%	i	-23.3	-0.5%	39.8µM*
CCC(C)n1nnc2c(=O)oc3ccccc3c21 (configuration not stated)	4.7%	-91.7%*	-28.3	?	-4.0%
CCOc1ccc(NC(=O)C2CC(=O)N(c3ccccc3F)C2)cc1 (configuration not stated)	-2.5%	i	0.7	2.1%	-0.8%
O=P(O)(CCc1ccccc1)C(O)c1ccccc1 (configuration not stated)	15.5%	i	5.3	-1.2%	5.5%
CC(=O)N1c2ccc(S(=O)(=O)NCCC(=O)Nc3cccc(Cl)c3)cc2CC1C (configuration not stated)	-10.2%	i	-126.4*	3.3%	1.1%
OCC1OC(Oc2cccc3ccccc23)C(O)C(O)C1O (configuration not stated)	0.8%	i	?	-0.6%	3.0%
CC(=O)C1=C(O)C(=O)N(c2ccc(O)cc2)C1c1cccc(F)c1 (configuration not stated)	0.8%	i	-80.2*	0.2%	-0.6%
CCN1CCc2c(sc(NC(=O)c3ccc(S(=O)(=O)N4CCCC4)cc3)c2C(=O)NC)C1	?	i	4.6	?	35.5µM*
Nc1nc(SCC(=O)N2CCN(c3ccccc3)CC2)n[nH]1	4.5%	i	0.9	-0.1%	0.7%
CN(C)/C=C(/C#N)C(=O)c1cccc(Oc2ccc(C(C)(C)C)cc2)c1	-6.6%	i	-36.3	2.7%	8.0%
O=C(NC(Nc1nc2ccc([N+](=O)[O-])cc2s1)(C(F)(F)F)C(F)(F)F)c1cccnc1	?	i	?	?	13.1%
O=C(Nc1ccnn1C1CCN(C(=O)c2cccc(C(F)(F)F)c2)CC1)C1CC1	-12.8%	i	-7.6	0.2%	1.7%
Cn1nccc1C(=O)N1CCN(c2ncccn2)CC1	-3.3%	i	-6.4	0.7%	-0.9%
O=C1CNc2ccc(C(=O)N3CCN(c4ccccn4)CC3)cc2N1	0.8%	i	1.5	2.1%	6.3%
CCCCN(Cc1ccccc1)c1ncnc2nc[nH]c12	-9.3%	i	-70.3*	-3.6%	?
COC(=O)c1c(C)c2c(C)cc3ccccn3c-2c1C(=O)OC	?	-104.2%*	-8.8	?	1.4%
O=C(CCC(=O)OCCCC(F)(F)C(F)(F)F)NC1CCCCC1	-4.1%	i	-7.5	-2.5%	24.3%
CC(C)c1ccc(-c2c(C#N)c(N)nc(SCC(=O)N3CCCCCC3)c2C#N)cc1	-5.4%	-123.6%*	8.9	-0.8%	0.3%
CCCCn1c(O)c(N=Nc2ccccc2O)c2ccccc21	?	i	-0.9	?	39.8µM*
O=C(O)CCC(NC(=O)OCc1ccccc1)C(=O)O (configuration not stated)	-3.4%	i	-6.7	2.8%	-3.8%
CSc1ncccc1C(=O)NC1CCN(Cc2ccccc2)CC1	15.7%	i	26.5	-1.2%	0.6%
CN(CC(=O)Nc1ccccc1C(F)(F)F)Cc1c(O)ccc2ccccc12	-12.2%	i	-98.6*	-0.7%	5.3%
Cn1nc(C(=O)NCc2ccccc2)c2ccccc2c1=O	-4.6%	i	-2.4	-1.2%	-3.5%
